From the supplement of paper PMC13380429

Tested on: Vero E6 infected with SARS-CoV-2
Test: inhibition of SARS-CoV-2 cytopathic effect; higher = more antiviral protection, active = above 15
Conditions: 48 h

Measured: inhibition of SARS-CoV-2 cytopathic effect

O=C(Nc1c[nH]nc1-c1nc2ccc(CN3CCOCC3)cc2[nH]1)NC1CC1
inactive: 1 nM 0.02% | 8.33 nM -0.1% | 100 nM 0.35% | 833.33 nM 0.87% | 10000 nM -5.1%

CC[C@@H](Nc1c(Nc2cccc(C(=O)N(C)C)c2O)c(=O)c1=O)c1ccc(C)o1 [navarixin]
inactive: 1 nM -0.8% | 8.33 nM 1.26% | 100 nM 0.77% | 833.33 nM 1.8% | 10000 nM -2.11%

O/N=C/c1cc[n+](COC[n+]2ccc(/C=N/O)cc2)cc1 [obidoxime]
inactive: 1 nM 1.54% | 8.33 nM -0.64% | 100 nM -1.56% | 833.33 nM -1.59% | 10000 nM -2.39%

O=[N+]([O-])/N=C1\NCCN1Cc1ccc(Cl)nc1 [imidacloprid]
inactive: 1 nM 0.83% | 8.33 nM 5.02% | 100 nM 6.8% | 833.33 nM 5.42% | 10000 nM 3.01%

COc1cccc(N2CCN(C3=Nc4c(F)cccc4[C@H](CC(=O)O)N3c3cc(C(F)(F)F)ccc3OC)CC2)c1 [letermovir]
inactive: 1 nM -1.18% | 8.33 nM 0.62% | 100 nM 0.16% | 833.33 nM 0.96% | 10000 nM 1.82%

Cc1cccc(C)c1NC(=O)CC12CCCN1CCC2 [pilsicainide]
inactive: 1 nM 0.34% | 8.33 nM 2.77% | 100 nM 4.31% | 833.33 nM 6.65% | 10000 nM -1.57%

COc1cc(NS(=O)(=O)c2ccc(N)cc2)ncn1 [sulfamonomethoxine]
inactive: 1 nM 0.65% | 8.33 nM 1.44% | 100 nM -1.17% | 833.33 nM 1.1% | 10000 nM 1.17%

Cn1c(=O)c2c(ncn2C)n(C)c1=O [caffeine]
inactive: 1 nM -0.58% | 8.33 nM 1.54% | 100 nM -0.63% | 833.33 nM 2.87% | 10000 nM 3.35%

Nc1ccncc1N [amifampridine]
inactive: 1 nM -1.81% | 8.33 nM -1.46% | 100 nM -2.67% | 833.33 nM -3.34% | 10000 nM -5.61%

Oc1cc(O)c2c(c1)O[C@H](c1ccc(O)c(O)c1)[C@@H](O)C2 [cianidanol]
inactive: 1 nM -1.29% | 8.33 nM 0.71% | 100 nM -1.15% | 833.33 nM -0.95% | 10000 nM -2.3%

O=C(O)c1ccc(/C=C2\SC(=S)N(c3cccc(C(F)(F)F)c3)C2=O)cc1
inactive: 1 nM -0.08% | 8.33 nM -0.83% | 100 nM -2.17% | 833.33 nM -1.38% | 10000 nM -0.46%

N[C@@H]1CN(c2c(F)cc3c(=O)c(C(=O)O)cn([C@@H]4C[C@@H]4F)c3c2Cl)CC12CC2 [sitafloxacin]
inactive: 1 nM -0.69% | 8.33 nM -3.2% | 100 nM -0.99% | 833.33 nM -1.2% | 10000 nM 5.19%

Cc1ccc(/N=C/N(C)/C=N/c2ccc(C)cc2C)c(C)c1 [amitraz]
inactive: 1 nM -1.29% | 8.33 nM -0.98% | 100 nM -1.78% | 833.33 nM -1.85% | 10000 nM 0.1%

CNCCCN1c2ccccc2CCc2ccccc21 [desipramine]
inactive: 1 nM -0.7% | 8.33 nM -0.11% | 100 nM -1.22% | 833.33 nM -1.13% | 10000 nM -2.62%

CN1CCC(c2c[nH]c3ccc(O)cc23)CC1
inactive: 1 nM -0.56% | 8.33 nM 2.91% | 100 nM 0.58% | 833.33 nM 3.92% | 10000 nM -0.8%

CSc1cc2c(cc1C(F)(F)F)N(C(=O)Nc1cccnc1)CC2
inactive: 1 nM -0.31% | 8.33 nM -3.61% | 100 nM 1.56% | 833.33 nM 1.75% | 10000 nM 0.95%

Cc1cc(I)ccc1Nc1c(C(=O)NOCC2CC2)cc(F)c(F)c1F
inactive: 1 nM 0.41% | 8.33 nM 5.24% | 100 nM 7.71% | 833.33 nM -0.67% | 10000 nM -4.88%

O=C(O)CNC(=O)c1ccccc1I [2-iodohippuric-acid]
inactive: 1 nM 3.32% | 8.33 nM 2.66% | 100 nM 0.05% | 833.33 nM 0.88% | 10000 nM 0.58%

COc1cccc(OC)c1C(=O)N[C@@H]1C(=O)N2[C@@H]1SC(C)(C)[C@@H]2C(=O)O [methicillin]
inactive: 1 nM -3.39% | 8.33 nM 1.78% | 100 nM -1.39% | 833.33 nM -0.54% | 10000 nM 1.21%

CC/C=C\C/C=C\C/C=C\C/C=C\C/C=C\C/C=C\CCC(=O)OCC [doconexent-ethyl-ester]
inactive: 1 nM -1.67% | 8.33 nM 0.01% | 100 nM 0.45% | 833.33 nM 0.72% | 10000 nM 0.36%

CN(C)c1ccc2c(c1)Sc1cc(N(C)C)ccc1N2 [leucomethylene-blue]
inactive: 1 nM 2.22% | 8.33 nM 0.11% | 100 nM 0.26% | 833.33 nM 0.69% | 10000 nM -7.13%

O=C(Nc1ccncc1)C(=O)c1cn(Cc2ccc(Cl)cc2)c2ccccc12 [indibulin]
inactive: 1 nM 1.08% | 8.33 nM 1.94% | 100 nM 0.77% | 833.33 nM 0.68% | 10000 nM -6.21%

O=C(COP(=O)(O)O)[C@@H](O)[C@H](O)[C@H](O)COP(=O)(O)O [fosfructose]
inactive: 1 nM -6.09% | 8.33 nM -3.73% | 100 nM -0.5% | 833.33 nM 1.38% | 10000 nM -1.68%

Cc1nccc2[nH]c(=O)ccc12 [medorinone]
inactive: 1 nM -1.14% | 8.33 nM -4.65% | 100 nM 1.27% | 833.33 nM -0.3% | 10000 nM -3.87%

Cc1ncc(CN2CC=C(c3ccccc3)CC2)c(N)n1
inactive: 1 nM 0.67% | 8.33 nM 0.52% | 100 nM -0.09% | 833.33 nM 0.15% | 10000 nM 0.43%

NC(=O)CN1C=CCC(C(N)=O)=C1 [caricotamide]
inactive: 1 nM 0.48% | 8.33 nM 2.71% | 100 nM 1.14% | 833.33 nM -1.91% | 10000 nM 0.44%

COCCN1CCN(Cc2ccc(-c3n[nH]c4c3C(=O)c3c(NC(=O)NN5CCOCC5)cccc3-4)cc2)CC1
inactive: 1 nM 0.81% | 8.33 nM -16.4% | 100 nM 0.61% | 833.33 nM 2.47% | 10000 nM 9%

CCOc1ccc(/C=C2\NCCc3cc(OCC)c(OCC)cc32)cc1OCC [drotaverine]
inactive: 1 nM 1.53% | 8.33 nM 2.33% | 100 nM -0.04% | 833.33 nM 2.62% | 10000 nM 0.78%

c1ccc2sc(SNC3CCCCC3)nc2c1 [N-cyclohexyl-2-benzothiazolesulfenamide]
inactive: 1 nM 2.74% | 8.33 nM 0.54% | 100 nM -0.9% | 833.33 nM -0.46% | 10000 nM -3.64%

CN1C(C(=O)Nc2ccccn2)=C(O)c2sccc2S1(=O)=O [tenoxicam]
inactive: 1 nM -1.61% | 8.33 nM -5.04% | 100 nM -1.6% | 833.33 nM 0.7% | 10000 nM -2.71%

C=CC(=O)Nc1cccc(Oc2nc(Nc3ccc(N4CCN(C)CC4)cc3)ncc2Cl)c1
inactive: 1 nM -1.99% | 8.33 nM 1.76% | 100 nM -2.31% | 833.33 nM -12.8% | 10000 nM -1.76%

CC(C)NC[C@@H](O)c1ccc(O)c(O)c1 (racemic) [isoprenaline]
inactive: 1 nM 1.39% | 8.33 nM -0.18% | 100 nM -0.08% | 833.33 nM 0.77% | 10000 nM -2.47%

Cc1c2oc3c(C)ccc(C(=O)N[C@@H]4C(=O)N[C@@H](C(C)C)C(=O)N5CCC[C@H]5C(=O)N(C)CC(=O)N(C)[C@@H](C(C)C)C(=O)O[C@@H]4C)c3nc-2c(C(=O)N[C@@H]2C(=O)N[C@@H](C(C)C)C(=O)N3CCC[C@H]3C(=O)N(C)CC(=O)N(C)[C@@H](C(C)C)C(=O)O[C@@H]2C)c(N)c1=O [actinomycin-d]
inactive: 1 nM -0.33% | 8.33 nM 1.99% | 100 nM 0.83% | 833.33 nM -8.47% | 10000 nM -14.8%

CC(C)(C)c1ccc2cc(C#N)c(C#N)cc2c1
inactive: 1 nM 0.02% | 8.33 nM 1.71% | 100 nM -1.56% | 833.33 nM 0.05% | 10000 nM -3.93%

CCN1CCN(Cc2ccc(Nc3ncc(F)c(-c4cc(F)c5nc(C)n(C(C)C)c5c4)n3)nc2)CC1 [abemaciclib]
inactive: 1 nM -2.71% | 8.33 nM -0.27% | 100 nM -1.26% | 833.33 nM 11.9% | 10000 nM 12.3%

C[C@@H]1c2ccccc2CN1CC1=NCCN1 (racemic)
inactive: 1 nM -1.04% | 8.33 nM -0.79% | 100 nM -0.96% | 833.33 nM 1.02% | 10000 nM -0.71%

CC(C)=CCC/C(C)=C/CC/C(C)=C/C=C/C(C)=C/C(=O)O [peretinoin]
inactive: 1 nM 0.75% | 8.33 nM 0.23% | 100 nM -1.49% | 833.33 nM 0.48% | 10000 nM 0.08%

CC1=C(CCC(=O)O)c2cc3[nH]c(cc4nc(cc5[nH]c(cc1n2)c(C)c5C(C)O)C(C)=C4C(C)O)c(C)c3CCC(=O)O (stereo not given) [hematoporphyrin]
inactive: 1 nM 0.75% | 8.33 nM 5% | 100 nM 1.48% | 833.33 nM -0.76% | 10000 nM -6.32%

C[C@@H](O[C@H]1OCCN(Cc2n[nH]c(=O)[nH]2)[C@H]1c1ccc(F)cc1)c1cc(C(F)(F)F)cc(C(F)(F)F)c1 [aprepitant]
inactive: 1 nM -2.6% | 8.33 nM -2.93% | 100 nM -3.21% | 833.33 nM -4.32% | 10000 nM -6.5%
